Screens as filed in PubChem.
TRHR agonist-1: agonists of human TRH receptor; activation, % at 2 µM; actives 0.18% (n = 360,000); P34981; TRHR cells, calcium flux fluo-8, FDSS agonist mode
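In this calcium-flux screen, cells bearing human TRHR are dye-loaded with fluo-8, baselined for 10 cycles, then exposed to library compounds; positive kinetic calcium responses during the agonist phase mark hits, with TRH as control.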
TRHR enhancer-1: allosteric enhancers of human TRH receptor; P34981; TRHR cells, fluo-8 calcium fluorescence, EC20 TRH enhancement; enhancement, % at 2 µM; actives 0.66% (n = 360,000); in the data active = enhancement above about 30%
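TRHR-expressing cells loaded with fluo-8 calcium dye were read kinetically (ex 480/em 530) during compound addition, then stimulated with an EC20 of TRH (10 nM final). Enhancement of the Gq-mediated intracellular calcium response was scored.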
D1 antag: human D1 dopamine receptor antagonism; P21728; HEK293 TREx D1 cells, calcium flux, dopamine EC80; hits give low values; activity change, negative = inhibition, % at 10 µM; actives 3.2% (n = 360,000); in the data active = activity change below about -30%
Target sequence (P21728 whole entry, looked up): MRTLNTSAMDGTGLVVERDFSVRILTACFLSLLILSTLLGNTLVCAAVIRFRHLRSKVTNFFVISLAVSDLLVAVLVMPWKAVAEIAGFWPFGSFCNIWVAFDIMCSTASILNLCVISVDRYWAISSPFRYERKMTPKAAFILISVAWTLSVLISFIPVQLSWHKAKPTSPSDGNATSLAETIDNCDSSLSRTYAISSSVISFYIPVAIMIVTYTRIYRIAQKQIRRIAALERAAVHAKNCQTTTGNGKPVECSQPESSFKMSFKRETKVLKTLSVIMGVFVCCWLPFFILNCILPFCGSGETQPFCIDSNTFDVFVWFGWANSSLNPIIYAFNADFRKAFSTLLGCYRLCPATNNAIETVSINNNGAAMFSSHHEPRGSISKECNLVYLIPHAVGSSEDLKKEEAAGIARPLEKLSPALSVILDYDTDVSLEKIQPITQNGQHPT
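Allosteric or orthosteric antagonism assessed as attenuation of the calcium response to EC80 dopamine, added 180 s after compound, in induced HEK293 Trex D1 cells loaded with no-wash calcium dye.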
D1 agonist: agonists of human D1 dopamine receptor; HEK293 T-REx D1 cells, calcium flux, agonist mode; activation, % at 2 µM; P21728; actives 1% (n = 360,000)
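Inducible HEK293 T-REx D1 cells, force-coupled to calcium signalling, were plated at 4000 cells/well with tetracycline and held overnight at 30 C. After no-wash calcium dye loading, compound-evoked calcium rise over 180 s flagged agonists.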
D1 potentiator: potentiators of human D1 dopamine receptor | HEK293 TREx D1 cells, calcium flux, dopamine EC20 potentiation | actives 0.036% (n = 360,000) | potentiation, % at 10 µM | AID 504651 | P21728; in the data active = potentiation above about 30%
TRHR enhancer-2: human TRH receptor allosteric enhancement confirmation; shares compounds with TRHR enhancer-1; TRH receptor cell assay, enhancer confirmation qHTS; activity change, negative = inhibition, % at 46.1 µM; 970 tested, under 10 active; active = well fitted curve in the direction sought with a large enough effect; inconclusive = small, poorly fitted or top-dose-only effect, or another doubt; inactive = no such curve, though single readings can be large; an effect the other way counts as inactive or inconclusive;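 also: compound effect scored on response to added TRH at EC20 of 10 nM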
TRHR agonist-2: confirmation of human TRH receptor agonists; shares compounds with TRHR enhancer-1; TRHR-expressing cells, agonist activation read-out; Potency, µM (top dose mostly 46.1 µM), actives largely listed as activators; actives 8% (n = 970); AID 493078; active = well fitted curve in the direction sought with a large enough effect; inconclusive = small, poorly fitted or top-dose-only effect, or another doubt; inactive = no such curve, though single readings can be large; an effect the other way counts as inactive or inconclusive; also: nearly all actives have a fitted effect of over 75% in size
Of the large screens only hits and unclear results are named; the others gave an inactive call (follow-up assays come after a bar, where shown); ! = not active in a repeat. An excerpt weighted towards active compounds, which were near 4.7% of everything screened. Rule as the data show it, unless noted: active = activation above about 30%; inactive = the rest.

O=C(c1ccc(N2CC3CC(C2)c2cccc(=O)n2C3)c([N+](=O)[O-])c1)N1CCCC1 (stereo unspecified)	D1 antag -35.2
Fc1ccc(CNCCc2ccccc2F)cc1	none
COc1cc(CCN)ccc1O	none
Cc1ccccc1-c1nc(CS(=O)CC(=O)N2CCC3(CC2)OCCO3)c(C)o1 (stereo unspecified)	TRHR enhancer-1 42 | TRHR enhancer-2 inactive | TRHR agonist-2 inactive
CCN(CC)c1ccc(/C=N/c2sc3c(c2C#N)C2CCN3CC2)c(O)c1	TRHR agonist-1 52.3, D1 agonist 247.1
C/C(=N\N1CCCCCC1)c1c(O)n(-c2ccc(Cl)cc2)c(=O)[nH]c1=O	none
Cc1[nH]c2ccccc2c1CCNCc1cccnc1	none
COc1ccc(CC(=O)Nc2ccc3c(C(F)(F)F)cc(=O)oc3c2)cc1OC	none
Cc1ccccc1-n1c(/C=C/c2ccc(N(C)C)cc2)nc2ccccc2c1=O	TRHR agonist-1 93, D1 agonist 197, D1 potentiator 60
CN(C)c1ccc(/C=C/[N+](=O)[O-])cc1	TRHR agonist-1 31, D1 agonist 92
O=c1c2ccccc2nc(/C=C/c2ccccc2F)n1-c1ccccc1O	none
Clc1ccc2c(c1)C(OC1CN3CCC1CC3)c1ccccc1CS2 (stereo unspecified)	D1 antag -50.2, D1 agonist 34.9
Cc1ccc(Cn2cccc(C(=O)Nc3ccc(C)c(Cl)c3)c2=O)cc1	none (no result: D1 antag)
CCCCCCCSc1cc(OC)c(CCN(C)C)cc1OC	D1 agonist 200.7
Clc1ccccc1NC1=NCCCS1	TRHR enhancer-1 35
O=c1c2ccccc2nc(/C=C/c2ccccc2O)n1-c1ccccc1O	D1 agonist 31
Cc1ccc(C2=NCC(=O)N(CC(=O)N3CCCCC3)c3sc(C)c(C)c32)cc1	TRHR enhancer-1 30
Cc1ccc(Cn2cccc(C(=O)Nc3ccc4c(c3)OCO4)c2=O)cc1	none (no result: D1 antag)
O=C(/C=C/c1c[nH]c2ccccc12)c1c(O)n(CCc2ccccc2)c(=O)[nH]c1=O	TRHR agonist-1 40, TRHR enhancer-1 47, D1 agonist 383, D1 potentiator 39
Fc1ccc2c(c1)nnn2C1CCN(Cc2ccccc2)CC1	D1 antag -33
CCN(CC)c1ccc(CNCCc2ccccc2F)cc1	D1 agonist 46
Cc1[nH]c2ccccc2c1CCNCc1ccco1	D1 antag -40.7
COc1ccc(C)cc1NC(=O)N(Cc1ccc2c(c1)OCO2)C1CCN(Cc2ccccc2)CC1	none
Cc1ccc(Cn2cccc(C(=O)Nc3ccc4c(c3)OCCO4)c2=O)cc1	none (no result: D1 antag)
Cc1cc(N2CCCC2)ccc1C=C(C#N)C#N	D1 antag -33.0, D1 agonist 32.4
Cc1cccc(Cn2cccc(C(=O)Nc3nnc(C)s3)c2=O)c1	none (no result: D1 antag)
O=P1(Oc2ccccc2)OCCCS1 (stereo unspecified)	D1 antag -30.3
CN1CCN(c2csc3ccc(F)cc3c2=O)CC1	none
CC(Cc1ccccc1)NC(=O)/C=C/c1ccc(Cl)cc1 (stereo unspecified)	D1 antag -32
COCCNCCOc1ccc(C(C)(C)c2ccccc2)cc1	D1 agonist 38
FC(F)(F)c1ccc(CN2CCNCC2)cc1	none
COCc1cc(OC(=O)N(C)C)nc2c1c(C)nn2C	none
CC(C)Cc1nc2cccnc2n1C1CCNCC1	none
Cc1cccc(-n2c(O)c(/C=N/Nc3nc4c(c(=O)n(C)c(=O)n4C)n3C)c(=O)[nH]c2=S)c1	none
CCC1(C)OC(c2ccccc2)=C/C(=C/C=C2C(=O)NC(=O)NC2=O)O1 (stereo unspecified)	TRHR agonist-1 41, D1 agonist 108 | TRHR enhancer-2 inactive | TRHR agonist-2 inconclusive
CC(C(=O)c1ccccc1)N1C(=O)c2ccccc2C1=O (stereo unspecified)	none
Cc1cc(-n2c(/C=C/c3cccs3)nc3ccccc3c2=O)ccc1Br	D1 antag -32
CC(C(=O)N1CCC2(CC1)OCCO2)C1Sc2ccccc2NC1=O (stereo unspecified)	TRHR enhancer-1 35.1
CCN(CC)C(=O)c1ccc(NC(=O)CCn2nc(-c3ccc(C)cc3)c3ccccc3c2=O)cc1	none
CNc1ccc2oc(C[C@H]3O[C@@]4(CC[C@H]3C)O[C@H]([C@H](C)C(=O)c3ccc[nH]3)[C@H](C)C[C@H]4C)nc2c1C(=O)O	TRHR agonist-1 123, D1 antag -45, D1 agonist 419
CN1CCN(c2oc(-c3ccc(COc4ccccc4)o3)nc2C#N)CC1	none
CN1C(=O)/C(=C/c2ccc(N3CCCCCC3)o2)C(=O)NC1=S	none
Cc1cccc(C2CC(=O)Oc3c2c(=O)oc2ccccc32)c1 (stereo unspecified)	none
CCCCN1C(=O)NC(=O)C2(Cc3c(nc4c(C)cccn4c3=O)N3CCc4ccccc4C32)C1=O (stereo unspecified)	D1 agonist 38
Cc1ccc(CNC(=O)CCCn2c(=O)c3sccc3n(CC(=O)Nc3c(C)cccc3C)c2=O)cc1	none
O=C(CN1CC=C(c2ccccc2)CC1)NC(=O)NCc1ccccc1	TRHR enhancer-1 62 | TRHR enhancer-2 inconclusive | TRHR agonist-2 inactive
CN1CCN(c2ccc([N+](=O)[O-])cc2Cl)CC1	none
CC1CCCCN1C(=O)c1ccc(N2CC3CC(C2)c2cccc(=O)n2C3)c([N+](=O)[O-])c1 (stereo unspecified)	none
Cc1[nH]c2ccc(OC(F)(F)F)cc2c1CCNCc1ccc(Cl)cc1	D1 agonist 41
CC(Cc1ccccc1)N1C(=O)c2ccccc2C1=O (stereo unspecified)	TRHR enhancer-1 55 | TRHR enhancer-2 inactive | TRHR agonist-2 inactive
CCc1ccc(NC(=O)c2cccn(Cc3cccc([N+](=O)[O-])c3)c2=O)cc1	none (no result: D1 antag)
CC(=O)N1CCN(CC(=O)Nc2ccc(C#N)c(Cl)c2)CC1	none
COc1ccc(CCNCc2c(OC)ccc3ccccc23)cc1	D1 agonist 73
O=C1NC(=O)N(c2cccc(Cl)c2)C(=O)/C1=C\c1ccc(Sc2nc3ccccc3[nH]2)o1	TRHR agonist-1 47, D1 agonist 63 | TRHR enhancer-2 inactive | TRHR agonist-2 inconclusive
O=C(NCCN1CCOCC1)c1ccc(Cl)nc1	TRHR agonist-1 75 | TRHR enhancer-2 inactive | TRHR agonist-2 inactive
